The first test has as its target HIST2H3A. The experiment in a line: pooled miR-30 sensor sort-seq; sequence = guide strand. The note with it: shRNA.
For TCTCGCGTACCAGCCGCTGGAA, the sensor-assay potency score (higher = more potent) was -1.89.
The same measure, in the same setting: to TGGATGGCGCACAGGTTCGTGT belongs -1.93; to TAATGGTCACGCGCTTGGCGTG, -1.65; to TGGACTTCTGGTAGCGCCGGAT, -1.34.
On the same count and under the same terms, to TTGCGGATCAGCAGCTCCGTGG belongs -1.49; to TCCGTCTTAAAGTCCTGCGCGA, -1.2.
The same measure, in the same setting: to TGGCGCACAGGTTCGTGTCTTC belongs -0.891.
TTAAAGTCCTGCGCGATCTCGC displayed a sensor-assay potency score (higher = more potent) of -0.191.
Still for that read-out and setting: under TTGCCGCCGGTCGACTTGCGAG stands -1.63.
The same measure, in the same setting: under TTCGTGTCTTCGAACAGCCCCA stands -0.563.

The target of a further test is HKR1. The test is described as above. The note with it: shRNA.
In turn, TTGATGAGGACTGACATACTGC displayed a sensor-assay potency score (higher = more potent) of -0.174.
Same read-out and setting: under TACCAGTACAGTCTCATGCATA stands -0.938; under TTAACTTAGCACAAAAGCCTTG, -0.326.
Still for that read-out and setting: under TTTGACTCCTTGATAAAGCCTG stands -0.108; under TTGACTCCTTGATAAAGCCTGG, -0.606.
Still for that read-out and setting: under TTAAGGTTTGACTTCAGGCTAA stands 0.0194; under TACTTTGTCTGTTTCCTCTAGA, 0.778; under TAACTTAGCACAAAAGCCTTGC, 0.138.
In turn, ATAAACTTGAAAACAGCTGAGA came in with a sensor-assay potency score (higher = more potent) of -0.36.
On the same count and under the same terms, under TTGACTTCCACGTAAAGCCTCG stands -0.345; under TTTGGTATCTAGCAATGGCTGA, -0.389; under TTGATTTCTCCAAATCCTGAGA, -0.892.

A further test addresses HLA-DMA. The test is described as above. The note with it: shRNA.
As to TTGGAGTAGGAGCTTCAGGGAC, the sensor-assay potency score (higher = more potent) is -1.01.
Same read-out and setting: to TTCACTGTCAGCATGGGTGGGA belongs 0.0511; to TAGATGATGAGAACAATGCCCA, -0.0715.
Still for that read-out and setting: under TTACTGACAAAACAGACCAAAG stands -1.69; under TCAGCGTGAACACTTCAGCGAT, -1.13.
The same measure, in the same setting: under TGCTGGATCATCCACTCGCAGA stands -1.77.
In turn, ATTTCGTGAGTCACAATGCAGG returned a sensor-assay potency score (higher = more potent) of -1.4.
Sequence TGTGTAGCGGTCAATTTCGTGA yielded a sensor-assay potency score (higher = more potent) of -0.684.
On the same count and under the same terms, under TTCGTGAGTCACAATGCAGGAG stands 0.512; under TCGTGAGTCACAATGCAGGAGA, -0.908.
Still for that read-out and setting: under TTGCTGGATCATCCACTCGCAG stands -1.31.

The next test addresses HLA-DRA. Described as above. The note with it: shRNA.
Sequence TTCTGCTGCATTGCTTTTGCGC returned a sensor-assay potency score (higher = more potent) of -0.581.
The same measure, in the same setting: under TCTTCAGTGATCTTCTCTCTAA stands -0.905; under AAGTCAAACATAAACTCGCCTG, -0.837.
The same measure, in the same setting: to AGACTGTCTCTGACACTCCTGT belongs -1.07; to TTGGTGATCGGAGTATAGTTGG, -0.222; to TAAACTCGCCTGATTGGTCAGG, -0.677.
For TAAACAATAAGTACACAAGAGA, the sensor-assay potency score (higher = more potent) was -0.861.

These data come from the OligoGym collection.
Further: reference of the scale not given here.
